Values without a mark were called inactive. Records with an inconclusive call do not appear. Calls of active or inactive are those of the source. Unless noted, calls come from the whole dose curve; as a rule, active = well fitted curve in the direction sought with a large enough effect; inconclusive = small, poorly fitted or top-dose-only effect, or another doubt; inactive = no such curve, though single readings can be large; an effect the other way counts as inactive or inconclusive.

The values that follow come from PubChem BioAssay (NCATS).

The nature of assay [1]: Cell Viability - BJ (AID 421; calls by dose curve;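 note: potency is the fitted concentration of half-maximal effect; cells exposed to compound for 40 hours at 37 °C before readout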). The settings on record: BJ fibroblast viability, qHTS. A digest of the protocol: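 Quantitative HTS: ATP depletion in BJ cells after 40 hr compound exposure in complete culture medium, detected with CellTiter-Glo; AC50 from standard Hill fits.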
In general terms: In qHTS, concentration-response curves come from the screen itself.

Assay [2] can be described thus: Cell Viability - Jurkat (AID 426;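 active = dose-dependent loss of cell ATP signal giving a full or clear fitted curve, ranked by lower potency value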; note: potency is the fitted concentration of half-maximal effect). The settings on record: qHTS. In a few lines:
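Cells of the human T-cell leukemia line Jurkat (E6-1) are seeded at 5000 per well, treated with compound across a concentration range for 40 hours at 37 °C, then lysed with CellTiter-Glo; luminescence reports ATP.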

Assay [3] is described as follows: Cell Viability - Hek293 (AID 427;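 active = compounds whose dose-response curve shows a full or clear partial loss of cell viability, called from curve shape rather than a numeric limit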;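 note: potency is the fitted concentration of half-maximal effect; cells exposed to compound for 40 hours at 37 °C before reading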). The settings on record: qHTS. A digest of the protocol:
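AC50 values derive from Hill-modelled concentration-response of ATP-based luminescence, normalized between DMSO-only and 100 uM tamoxifen controls. Cells were exposed in complete culture medium for 40 hr at 37 °C before detection.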

A short description of assay [4]: Cell Viability - HepG2 (AID 433; calls by dose curve;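 note: potency is the fitted concentration of half-maximal effect; potency for ATP loss meaning cytotoxicity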). The settings on record: qHTS. A digest of the protocol:
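HepG2 cells, 1500 per well, treated 40 hr at 37 °C in complete medium; viability from intracellular ATP by CellTiter-Glo luminescence. Normalized to DMSO and 100 uM tamoxifen; AC50 from Hill fit of qHTS concentration-response.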

The nature of assay [5]: Cell Viability - MRC5 (AID 434; calls by dose curve;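 note: potency is the fitted concentration of half-maximal effect; potency reflects cytotoxicity seen as loss of intracellular ATP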). The settings on record: MRC5 lung fibroblast viability, qHTS. A digest of the protocol: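 AC50 values come from Hill-equation fits of intracellular ATP loss, measured by CellTiter-Glo luminescence. Normal lung fibroblasts (MRC5) had 40 hr compound treatment at 37 C, normalized between DMSO and 100 uM tamoxifen.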
Assay [6] is described as follows: Cell Viability - SK-N-SH (AID 435; calls by dose curve;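 note: potency is the fitted concentration of half-maximal effect; compound exposure lasted 40 h at 37 °C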). The settings on record: SK-N-SH neuroblastoma cell viability qHTS. In a few lines: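 SK-N-SH neuroblastoma cells (1500/well) treated 40 h at 37 °C in complete medium; viability read as cellular ATP by CellTiter-Glo luminescence. Normalized to DMSO and 100 uM tamoxifen; AC50 from Hill fits of qHTS concentration-response.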
Assay [7] concerns the target Mitogen-activated protein kinase 10 (Mus musculus) (UniProt Q61831). Put plainly: JNK3 AlphaScreen Assay (AID 530; active = well fitted curve in either direction with a large enough effect, not every such curve was filed as active;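 note: kinase came from lysate of stimulated human HepG2 cells; signal reports phosphorylation of biotinylated GST-cJun 1-79 at Ser73 with 10 µM ATP; % is set by controls: 0 for no effect and ±100 for the full control effect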). The settings on record: JNK3 lysate, c-Jun phosphorylation; series mostly up to 25.6 µM. A digest of the protocol: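 qHTS titrations with 15 min compound pre-incubation before adding ATP (10 uM final). Read-out: AlphaScreen of Ser73-phosphorylated biotin-GST-cJun using HepG2 lysate JNK3 activated by IL-1β and TNFα.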

The nature of assay [8]: Cell Viability - N2a (AID 540).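 Note: plate controls were DMSO alone for no effect and tamoxifen control for full effect; nearly all actives have a fitted effect of over 45% in size.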 The settings on record: N2a mouse neuroblastoma cell viability; activity change, negative = cytotoxicity: at 92.2 µM (top of the series). In a few lines: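 Cytotoxicity was scored as loss of cellular ATP in N2a cells, a mouse neuroblastoma line. Compounds are applied in a qHTS concentration series for 40 hr at 37 °C.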
A short description of assay [9]: Cell Viability - NIH 3T3 (AID 541).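 Note: plate controls were DMSO alone for no effect and tamoxifen positive control for full effect; nearly all actives have a fitted effect of over 25% in size.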 The settings on record: NIH 3T3 cell viability, qHTS; activity change, negative = cytotoxicity: at 92.2 µM (top of the series). In a few lines: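 Cells seeded at 1000/well, rested 5 hr at 37 °C, then dosed and incubated 40 hr at 37 °C. CellTiter-Glo added, 20 min room temperature, luminescence read. AC50 by Hill fit.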
Assay [10] can be described thus: Cell Viability - HUV-EC-C (AID 542). Note: % is set by controls: 0 for no effect and ±100 for the full control effect; nearly all actives have a fitted effect of over 35% in size. The settings on record: HUV-EC-C endothelial cell viability, qHTS; series mostly up to 92.2 µM. In a few lines: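 Cells were seeded at 1000 per well and incubated 5 hr at 37 °C before compound addition. After 40 hr at 37 °C, CellTiter-Glo reagent was added for 20 min and luminescence read. AC50 values came from Hill-equation modelling.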

The nature of assay [11]: Cell Viability - H-4-II-E (AID 543). Note: % is set by controls: 0 for no effect and ±100 for the full control effect; nearly all actives have a fitted effect of over 35% in size. The settings on record: H-4-II-E rat hepatoma viability; series mostly up to 92.2 µM. A digest of the protocol: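 Cells seeded at 1500 per well and rested 5 hr; compounds added; 40 hr incubation at 37 °C; CellTiter-Glo added, 20 min at room temperature; luminescence read. Hill-equation fits gave AC50.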
The nature of assay [12]: Cell Viability - SH-SY5Y (AID 544).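 Note: 0% = DMSO alone and -100% = 100 µM tamoxifen; nearly all actives have a fitted effect of over 55% in size.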 The settings on record: SH-SY5Y neuroblastoma cell viability; viability change, negative = cytotoxic: at 92.2 µM (top of the series). A digest of the protocol: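 Cells were plated at 1500 per well and allowed 5 hr at 37 °C. Compounds were added across a concentration range and incubated 40 hr at 37 °C. CellTiter-Glo was added for 20 min at room temperature before luminescence reading.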

Assay [13] is described as follows: Cell Viability - Renal Proximal Tubule (AID 545).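 Note: 0% = DMSO only and -100% = 100 µM tamoxifen; nearly all actives have a fitted effect of over 40% in size.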 The settings on record: renal proximal tubule cells viability, primary cells of rat origin; activity change, negative = cytotoxicity: at 91.7 µM (top of the series). In a few lines:
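Rat renal proximal tubule primary cells, 1000/well, exposed to compounds for 40 hr at 37 °C in complete medium; cellular ATP read by CellTiter-Glo luminescence. AC50 from concentration-response fitted with standard Hill equation.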

Assay [14] can be described thus: NFAT Signaling Pathway (AID 444; active = well fitted curve in either direction with a large enough effect, not every such curve was filed as active;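 note: carbachol stimulus at about its EC50 of 1 µM final; % is set by controls: 0 for no effect and ±100 for the full control effect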). The settings on record: Jurkat NFAT-bla M1, carbachol, beta-lactamase ratio, 5 h; at 17.2 µM (top of the series). A digest of the protocol: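 Read-out: CCF4 FRET ratio (460 nm/530 nm) after 1 h RT dye loading, used for %activity and AC50 from titration series. Cells: Jurkat NFAT-β-lactamase/M1 line, treated with compound plus 1 uM carbachol for 5 h, 37 °C.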

The nature of assay [15]: Stat Signaling Pathway (AID 446; active = well fitted curve in either direction with a large enough effect, not every such curve was filed as active;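 note: ME-180 cervical cancer cells given 40 pM IL-6 alongside compound; SIE-controlled beta-lactamase reporter measured as 460/530 nm FRET emission ratio; % is set by controls: 0 for no effect and ±100 for the full control effect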). The settings on record: ME-180 SIE beta-lactamase reporter, IL-6 stimulated, 5 h; at 17.2 µM (top of the series). A digest of the protocol: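 Overnight-plated ME-180 cells bearing a STAT Inducible Element beta-lactamase reporter; 5 h co-exposure to compound and 40 pM IL-6; values normalized to 300 pM IL-6 and 125 nM JAK inhibitor controls.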

In assay [16] the target is Glucocorticoid receptor (Homo sapiens) (UniProt P04150). As to the kind of experiment: GR-GFP Redistribution (AID 450;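 active = compounds whose dose series gives a full or clear partial fitted curve of increased nuclear translocation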; note: potency is the fitted concentration of half-maximal effect). The settings on record: U2OS GR-GFP nuclear translocation, laser cytometry, 2 h.
Chain of Glucocorticoid receptor (Homo sapiens) (P04150 whole entry, looked up): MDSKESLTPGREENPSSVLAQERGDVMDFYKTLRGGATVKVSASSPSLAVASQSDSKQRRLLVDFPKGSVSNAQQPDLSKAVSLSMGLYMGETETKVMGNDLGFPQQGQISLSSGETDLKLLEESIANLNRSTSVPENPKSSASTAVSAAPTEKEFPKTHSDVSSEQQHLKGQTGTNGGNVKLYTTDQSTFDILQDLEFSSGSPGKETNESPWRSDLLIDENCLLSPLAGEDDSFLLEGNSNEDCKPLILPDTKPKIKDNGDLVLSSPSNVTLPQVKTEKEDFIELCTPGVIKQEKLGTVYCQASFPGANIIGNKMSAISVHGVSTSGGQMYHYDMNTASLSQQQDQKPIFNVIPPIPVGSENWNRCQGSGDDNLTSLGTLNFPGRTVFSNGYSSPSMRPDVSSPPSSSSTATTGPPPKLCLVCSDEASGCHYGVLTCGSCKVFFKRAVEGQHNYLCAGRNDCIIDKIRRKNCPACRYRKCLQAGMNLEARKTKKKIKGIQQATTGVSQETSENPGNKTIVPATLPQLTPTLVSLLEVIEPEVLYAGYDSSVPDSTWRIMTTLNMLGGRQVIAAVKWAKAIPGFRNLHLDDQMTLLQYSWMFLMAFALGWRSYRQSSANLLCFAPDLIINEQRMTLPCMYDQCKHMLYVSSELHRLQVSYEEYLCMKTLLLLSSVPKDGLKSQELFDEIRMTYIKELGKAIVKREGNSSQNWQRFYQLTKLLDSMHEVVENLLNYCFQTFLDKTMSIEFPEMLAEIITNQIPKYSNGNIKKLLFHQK
Assay [17] in a line: AP1 Signaling Pathway (AID 357; active = well fitted curve in either direction with a large enough effect, not every such curve was filed as active;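 note: ME-180 reporter cells stimulated with EGF at its EC50 level; % is set by controls: 0 for no effect and ±100 for the full control effect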). The settings on record: ME-180 (cervical carcinoma) AP-1-bla reporter, EGF-induced, beta-lactamase ratio, 5 h; at 17.2 µM (top of the series). In a few lines: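 First, ME-180 AP-1-bla cells were cultured overnight at 37 °C in low-serum Opti-MEM. Next, titrated compounds with EC50 EGF were incubated 5 hours. Finally, CCF4 was added for 2.5 hours and the 460/530 nm ratio recorded.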

As for `Nc1ccc(C(=O)O)cc1`, the Potency in assay [1], in assay [2], in assay [3], in assay [4], in [5] and in assay [6] was above 92 µM throughout. Also, in assay [7], the compound was called inactive. Moreover, the Potency entry in [8], in [9], in assay [10], in assay [11] and in assay [12] was “inactive” each time. Also, the activity change, negative = cytotoxicity in assay [13] is -7.22%.
For `O=C1OC(c2ccc(O)cc2)(c2ccc(O)cc2)c2ccccc21`, the Potency in assay [1], in [3], in [4], in [5] and in assay [6] was above 92 µM throughout. In assay [14], the activity change, negative = inhibition was -4.2%. Moreover, the activity, negative = inhibition in assay [15] is -16.8%. Moreover, the call in [7] was inactive. Besides, the Potency entry in [8], in [9] and in [11] was “inactive” in each case.
On to `C/C=C(/C(=C/C)c1ccc(O)cc1)c1ccc(O)cc1`, for which, in assay [15], the activity, negative = inhibition was -10.4%. In addition, the Potency in assay [16] was above 20.6 µM.
`CCCCCCc1ccc(O)cc1O`: the Potency in assay [1], in assay [2], in assay [3], in [4], in [5] and in assay [6] was above 92 µM throughout. Moreover, the call in assay [7] was inactive. The Potency result in [10], in assay [11] and in assay [12] was “inactive” each time. Moreover, the activity change, negative = cytotoxicity in [13] was -9.26%.
`CN(C)CCCOc1nn(Cc2ccccc2)c2ccccc12`: the activity change, negative = inhibition in assay [17] is 10.8%. Moreover, the activity, negative = inhibition in [15] is -8.78%. The Potency in assay [16] is above 20.6 µM. Further, the result in [7] was inactive.
Regarding `C[C@]12CC[C@@H]3c4ccc(O)cc4CC[C@H]3[C@@H]1CC[C@@H]2O`, the Potency in [1] is above 92 µM; in assay [2], 25.8 µM (active); in [4] it was above 92 µM; in [5], above 92 µM. For the same compound, in assay [7], the call was inactive. Moreover, the Potency entry in assay [8] and in assay [10] was “inactive” each time.
`O=c1ccc2ccccc2o1`: the Potency in [1], in [2], in [3], in [4], in assay [5] and in assay [6] was above 92 µM each time. For the same compound, in assay [7], the result was inactive. The Potency entry in [8], in assay [9], in assay [10], in assay [11] and in assay [12] was “inactive” each time. In addition, the activity change, negative = cytotoxicity in assay [13] is -6.1%.
